Data on three molecules can be found in PubChem BioAssay (NCI).

Each structure is given as a SMILES string. The panel holds about 83,000 compounds, 20% with a hit somewhere; the sample as a whole holds those more often.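 Percent growth is the endpoint: 0 to 100 indicates growth inhibition (40 means 60% inhibition), 0 means no net growth, and negative values indicate cell death.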 Calls of active or inactive are those of the source. Rule for the calls: active = growth percent below 10; inactive = the rest.

The experiment relates to HL-60(TB) leukemia. Kind of experiment: NCI-60 one-dose screen, 48 h (100 = growth as untreated, 0 = no growth, -100 = all killed). Particulars: 10 µM unless noted.
As to `CCN(CCO)CCCOc1ccc2c(Nc3cc(CC(=O)Nc4cccc(F)c4)[nH]n3)ncnc2c1`, the growth is -2.32% (active).
As for `O=C1C=CN2C(=O)CC=CC2[C@@H]1O` (stereo partly drawn), the growth was 98.1% (inactive).
As to `CC1c2ccccc2N(S(=O)(=O)c2ccccc2)C1C` (stereo not drawn), the growth is 67.6% (inactive).
